G9a inh: inhibitors of human histone lysine methyltransferase G9a; G9a H3K9 monomethylation, AlphaScreen, 2 h; Potency, µM (titrated, usually from 102 µM), for the others: top-dose activity, negative = inhibition, hits mostly inhibitors; 8.8% of 350,000 active; Q96KQ7; note: % is set by controls: 0 for no effect and ±100 for the full control effect; nearly all actives have a fitted effect of over 75% in size
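Using a bead-based AlphaScreen, monomethylated H3K9 product from 2 h room-temperature reactions (G9a 20 nM, peptide 500 nM, SAM 20 uM) was detected with 0.5 ug/mL rabbit anti-H3K9me1 antibody.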
BAZ2B inh: BAZ2B (human) inhibition; Q9UIF8; AlphaScreen BAZ2B-H3K14Ac peptide displacement; Potency, µM (highest dose often 114 µM), for inactives: at the highest dose activity change, negative = inhibition, hits mostly inhibitors; 4.4% of 360,000 active; note: % is set by controls: 0 for no effect and ±100 for the full control effect; nearly all actives have a fitted effect of over 60% in size
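Multi-concentration screen (max 110 uM) measuring displacement of acetylated histone H3 peptide from BAZ2B by AlphaScreen, using 50 nM protein, 50 nM peptide and 10 ug/mL streptavidin donor plus Ni-chelate acceptor beads.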
HP1b binding inh: blocks HP1-beta chromodomain binding to methylated histone tails | Potency, µM (series often up to 114 µM), for inactives: at the highest dose activity change, negative = inhibition, most hits filed as inhibitors | 0.56% of 390,000 active | AlphaScreen HP1-beta / biotin-H3K9me3 peptide binding; note: nearly all actives have a fitted effect of over 70% in size
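AlphaScreen: HP1-beta (50 nM) preformed 30 min with biotin-H3(1-18)K9me3 peptide (50 nM) in PBS pH 7.4, 0.01% Tween-20. Compound added for 30 min at RT, then streptavidin donor/nickel chelate acceptor beads (10 ug/mL) for 30 min.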
Sfp inh: inhibitors of Bacillus subtilis Sfp phosphopantetheinyl transferase | Q9F4F7 | Biochemical Sfp PPTase activity, qHTS | Potency, µM, for the others: largest response in the series, negative = inhibition, actives largely listed as inhibitors | 3.5% of 310,000 active;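 note: the enzyme is Sfp with the accession as filed and its product quenches rhodamine fluorescence; 0% = enzyme reaction without inhibitor and -100% = no enzyme wells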
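After 15 min at room temperature with compound, 15 nM Sfp received 5 uM rhodamine-CoA plus 12.5 uM BHQ-2-ybbR (50 mM Hepes pH 7.6, 10 mM MgCl2). Rate came from the fluorescence difference over 30 min, ex 525/em 598 nm.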
JMJD2A Tudor inh: JMJD2A Tudor domain (human) inhibition; AID 504339; O75164; 4.4% of 390,000 active; Potency, µM (series often up to 114 µM), without a hit: top-dose activity change, negative = inhibition, most hits filed as inhibitors; AlphaScreen JMJD2A-Tudor / H3K4me3 peptide binding; note: % is set by controls: 0 for no effect and ±100 for the full control effect; nearly all actives have a fitted effect of over 50% in size
L3MBTL1 block: L3MBTL1 (human) inhibition. AID 485360. AlphaScreen L3MBTL1–H3K9me1 peptide binding. Potency, µM (highest dose often 57.1 µM), without a hit: at the highest dose activity, negative = inhibition, hits mostly inhibitors. 0.66% of 230,000 active; note: % is set by controls: 0 for no effect and ±100 for the full control effect; nearly all actives have a fitted effect of over 60% in size
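AlphaScreen proximity signal between nickel-chelate acceptor and streptavidin donor beads (final 10 ug/mL) reports binding of 50 nM L3MBTL1 to 75 nM biotin-H3 K9me1 peptide; complex incubated with compounds 30 min at room temperature; cefsulodin titration as control.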
* hit, by the source's call; ? = inconclusive; . = no result shown; [ ] = remark or other dose. A selection: hits, their analogues and other compounds. The true share with any hit is near 12%. Calls come from the whole dose curve; as a rule, active = well fitted curve in the direction sought with a large enough effect; inconclusive = small, poorly fitted or top-dose-only effect, or another doubt; inactive = no such curve, though single readings can be large; an effect the other way counts as inactive or inconclusive. Potency is the fitted concentration of half-maximal effect.

SMILES	G9a inh	BAZ2B inh	HP1b binding inh	Sfp inh	JMJD2A Tudor inh	L3MBTL1 block
COc1ccc(/C=N/NC(=O)c2ccc(NC(=O)C3CCCCC3)cc2)cc1O	3%	-33%	38%	79µM*	-12%	.
COc1cc(C2NC(=S)NC3=C2CCc2ccccc23)cc(OC)c1OC (stereo not given)	10µM*	2%	-10%	22%	-17%	-5%
COc1ccccc1Cn1c(CNS(=O)(=O)c2cccc([N+](=O)[O-])c2)nc2cccnc21	33%[59 µM]	2%	13%[57 µM]	.	?	.
CCc1nc2ccc(C(=O)NCc3cccc(Br)c3)cc2nc1CC	3%[59 µM]	-2%	7%	.	-16%	.
CCC(C)NC(=O)c1sc2nc(C)c(C(=O)Nc3ccc(C)cc3C)c(-c3ccccc3Cl)c2c1N (stereo not given)	11%[59 µM]	12%	44%	.	2%	.
Cn1c(Cc2cccs2)n[nH]c1=S	?	-1%	-11%	10%	?	.
C=C(CO)C1Cc2c(ccc3c2OC2COc4cc(OC)c(OC)cc4C2C3=O)O1 (stereo not given)	.	.	.	5%	.	.
COc1ccc(CNC(=O)COC(=O)CN2C(=O)NC3(CCCC3)C2=O)cc1	2%[2.33 µM]	5%	33%	.	-3%	-1%
Cc1ccc2nc(SCC(=O)c3ccc4c(c3)NC(=O)CO4)[nH]c2c1	.	-3%	20%	-8%	-4%	4%
CSc1nc(O)c(C(c2ccc(C)cc2)c2c(O)nc(SC)[nH]c2=O)c(=O)[nH]1	40µM*	-21%	15%	-2%	-15%	-2%
Cc1ccc2nc(N(CCCN(C)C)C(=O)c3ccc(Br)s3)sc2c1	?	-33%	13%	-1%	-18%	.
COc1ccc(N2CCN(CC(O)COC(c3ccc(F)cc3)c3ccc(F)cc3)CC2)cc1 (stereo not given)	5.6µM*	20µM*	?	?	3.5µM*	.
CCNc1ncc2nc(C)c(=O)n(Cc3cccc(OC)c3)c2n1	2%[12.7 µM]	.	.	10%	.	.
CCN(CC)S(=O)(=O)c1ccc2c(c1)N(CC(=O)N1CCN(c3cccc(C)c3)C(C)C1)C(=O)CO2 (stereo not given)	-5%[59 µM]	-37%	-11%	.	-17%	.
COc1cc(C(=O)NCCOc2ccc(Cl)cc2)ccc1OCc1c(C)noc1C	19%[2.33 µM]	0%	13%	.	-8%	-1%
COc1cc(/C=C2/C(=O)NN(c3ccc(Cl)c(Cl)c3)C2=O)cc([N+](=O)[O-])c1O	18µM*	40µM*	?	17%	16µM*	.
Clc1ccc(CSc2nnnn2-c2ccc3c(c2)OCO3)c(Cl)c1	32%[59 µM]	17%	27%	?	68%	.
COc1cc(Cl)c(S(=O)(=O)NCCc2c(C)[nH]c3c(C)cccc23)cc1Cl	-27%[59 µM]	32µM*	-21%	.	50µM*	.
Cc1cc(C)cc(-n2ccnc2SCC(=O)Nc2ccc(C)cc2C)c1	11µM*	32µM*	-11%[57 µM]	.	40µM*	.
FC(F)(F)c1ccccc1NC(=S)Nn1cnnc1	7.1µM*	-17%	?	20µM*	-29%	.
COc1cc(-c2nnc(NC(=O)CS(=O)(=O)c3ccc(F)cc3)o2)cc(OC)c1OC	-5%	56µM*	19%	.	40µM*	-29%
CCNC(=O)CN(c1ccc(F)cc1)S(=O)(=O)c1ccc2c(c1)OCCO2	3%	4%	21%	-2%	-3%	.
COC(=O)c1sc2nc(SCC(=O)N(C)c3ccccc3)n(N)c(=O)c2c1C	25µM*	10%	24%	?	-7%	.
COc1cc(/C=N\NC(=O)CC#N)ccc1OC/C=C/c1ccccc1	15%	56µM*	33%	8%	79µM*	.
CN(C)S(=O)(=O)c1cccc(NC(=O)c2c[nH]c3ccccc23)c1	?	-13%	-25%	18%	-26%	.
CC(C)NC(=O)COC(=O)/C=C/c1ccco1	-18%[59 µM]	?	1%	50µM*	-24%	-24%
O=C(O)c1ccc(-c2sc(Nc3ccccc3)n[n+]2-c2ccccc2)cc1	.	?	-8%	50µM*	45µM*	13%

Compound activity as filed in PubChem BioAssay.
